# Data from PubChem BioAssay (NCATS).
# Where “and” joins values, the source holds several entries; their conditions need not be identical. Equal values may be shown once. Results filed as inconclusive are left out. Entries that show only a call come without a potency. Where a structure was tested more than once in an assay, its records may differ in their call. Calls of active or inactive are those of the source. Calls come from the whole dose curve; as a rule, active = well fitted curve in the direction sought with a large enough effect; inconclusive = small, poorly fitted or top-dose-only effect, or another doubt; inactive = no such curve, though single readings can be large; an effect the other way counts as inactive or inconclusive.
# What was measured:
# [1] = Viability qHTS for spleen associated tyrosine kinase inhibitor (SYKi) naive MV4-11 cells (AID 1963823); details: MV4-11 AML viability, CellTiter-Glo luminescence, 72 h; series mostly up to 45 µM; note: nearly all actives have a fitted effect of over 40% in size
# Method in brief: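 Compounds were dispensed acoustically onto plates, MV4-11 cells (SYKi-naive) added at 500 per well, and plates incubated 72 hr at 37 C. CellTiter-Glo was added and luminescence measured after 10 min.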
# [2] = Viability qHTS for spleen associated tyrosine kinase inhibitor (SYKi) drug resistant MV4-11 cells (AID 1963824); details: SYKi-resistant MV4-11 viability, CellTiter-Glo, 72 h; series mostly up to 45 µM; note: nearly all actives have a fitted effect of over 35% in size
# Method in brief: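 CellTiter-Glo luminescence, read 10 min after reagent addition, reports viability after a 72 hr compound exposure. Cells are an MV4-11 line made resistant to SYK inhibition, seeded at 500 per well onto compound-containing plates.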
# [3] = Cellular viability qHTS for adrenocortical cancer (ACC) cell line SW-13 (AID 1963989); details: SW-13 ACC cells viability, CellTiter-Glo, 48 h; activity (max response): stronger effect = lower value; note: nearly all actives have a fitted effect of over 65% in size;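 for activity (max response): cells grown in serum-free medium with ITS supplement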
# Method in brief: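 Viability was read as CellTiter-Glo luminescence after 48 h compound treatment (up to 46 uM final) of SW-13 cells grown serum-free; titration curves were fit with a four-parameter logistic model to give IC50 and efficacy.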
# [4] = Cellular viability qHTS for adrenocortical cancer (ACC) cell line NCI-H295R (AID 1963990); details: CellTiter-Glo ATP luminescence, 48 h; series mostly up to 46.1 µM; note: nearly all actives have a fitted effect of over 60% in size
# Method in brief: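 CellTiter-Glo ATP luminescence, read 48 h after compound addition, measured viability of NCI-H295R adrenocortical cells grown serum-free with ITS. Final concentrations spanned up to 46 uM. Data normalized to DMSO and doxorubicin, fitted for IC50 and maximal response.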
# Potency is the fitted concentration of half-maximal effect.
Structure (SMILES),Potency [1],Potency [2],activity (max response) [3],Potency [4],Potency [3]
CCNC(=O)CC1N=C(c2ccc(Cl)cc2)c2cc(OC)ccc2-n2c(C)nnc21 (stereo unspecified),14.8 µM (active) and inactive and 517 nM (active),8.33 µM (active) and inactive and 517 nM (active),-19.5% (inactive),inactive,
O=C(NC(O)C(Cl)(Cl)Cl)NC(O)C(Cl)(Cl)Cl (stereo unspecified),inactive,inactive,11.7% (inactive),inactive,
COc1cc(N)c(Cl)cc1C(=O)NC1CN2CCC1CC2 (stereo unspecified),inactive,inactive,-1.3% (inactive),inactive,
C[C@H]1CCC/C=C/C2C[C@H](O)C[C@H]2[C@H](O)/C=C/C(=O)O1 (stereo partly specified),184 nM (active) and 148 nM (active),92 nM (active) and 118 nM (active),,0.224 µM (active),0.282 µM (active)
CC1(C)C(C=C(Cl)Cl)C1C(=O)OC(C#N)c1cccc(Oc2ccccc2)c1 (stereo unspecified),2.66 µM (active),inactive,4.33% (inactive),inactive,
CCCCC1C(=O)NC(=O)N(C2CCCCC2)C1=O (stereo unspecified),inactive,inactive,-4.2% (inactive),inactive,
CCS(=O)(=O)C(C)(C)S(=O)(=O)CC,inactive,inactive,-10.9% (inactive),inactive,
CCC(OC(C)=O)C(CC(C)NC)(c1ccccc1)c1ccccc1 (stereo unspecified),43.7 µM (active),31 µM (active),,15.8 µM (active),28.2 µM (active)
Cc1ccc2c(c1)C1CN(C)CCC1N2 (stereo unspecified),inactive,inactive,-4.86% (inactive),inactive,
